From publication PMC5540273 (PLoS ONE, 2017)

Assays:
Settings in all cases: concentration: 1 μM, replicates: in singlicate; n = 1
MAPKAPK5 = test system: MAPKAPK5
MARK1 = test system: MARK1
MARK2 = test system: MARK2
MARK3 = test system: MARK3
MARK4 = test system: MARK4
MAST1 = test system: MAST1
MEK1 = test system: T1, MEK1
T1 construct: gene MAP2K1

MEK2 = test system: T2, MEK2
T2 construct: gene MAP2K2

MEK3 = test system: T3, MEK3
T3 construct: gene MAP2K3

MEK4 = test system: T4, MEK4
T4 construct: gene MAP2K4

MEK5 = test system: T5, MEK5
T5 construct: gene MAP2K5

MEK6 = test system: T6, MEK6
T6 construct: gene MAP2K6

MELK = test system: MELK
MERTK = test system: MERTK
MET = test system: MET
MINK = test system: T7, MINK
T7 construct: gene MINK1

MKK7 = test system: MKK7
MKNK1 = test system: MKNK1
MKNK2 = test system: MKNK2
MLCK = test system: T8, MLCK
T8 construct: gene MYLK3
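Also: KINOMEscan kinase panel screen.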

Row | SMILES | %Inh (MAPKAPK5) [%] | %Inh (MARK1) [%] | %Inh (MARK2) [%] | %Inh (MARK3) [%] | %Inh (MARK4) [%] | %Inh (MAST1) [%] | %Inh (MEK1) [%] | %Inh (MEK2) [%] | %Inh (MEK3) [%] | %Inh (MEK4) [%] | %Inh (MEK5) [%] | %Inh (MEK6) [%] | %Inh (MELK) [%] | %Inh (MERTK) [%] | %Inh (MET) [%] | %Inh (MINK) [%] | %Inh (MKK7) [%] | %Inh (MKNK1) [%] | %Inh (MKNK2) [%] | %Inh (MLCK) [%]
1 | Clc1ccc(-c2nn3ncccc3c2-c2ccnc(Nc3ccc4c(c3)OCCO4)n2)cc1 [GW829116] | 0 | 0 | 0 | 20 | 0 | 0 | 6 | 27 | 14 | 1 | 33 | 20 | 0 | 0 | 0 | 23 | 0 | 0 | 0 | 0
2 | FC(F)(F)c1ccc(/C=C/c2cncnc2Nc2ccc3[nH]c(Cc4ccccc4)nc3c2)cc1 [GW709199] | 0 | 0 | 0 | 28 | 8 | 5 | 0 | 25 | 0 | 0 | 32 | 0 | 0 | 4 | 16 | 1 | 0 | 0 | 0 | 0
3 | COc1cccc(-c2ccc3c(NC(=O)C4CC4)n[nH]c3n2)c1 [SB-710903] | 0 | 0 | 0 | 0 | 9 | 42 | 0 | 0 | 0 | 17 | 61 | 0 | 0 | 38 | 28 | 76 | 0 | 32 | 21 | 47
4 | COc1cc(Nc2nccc(-c3c(-c4cccc(NC(=O)c5c(F)cccc5F)c4)nn4ncccc34)n2)cc(OC)c1OC [GSK327238] | 0 | 53 | 18 | 30 | 56 | 0 | 98.5 | 98.4 | 12 | 46 | 99.9 | 51 | 31 | 90.2 | 79 | 44 | 0 | 5 | 5 | 47
5 | O=C(Nc1ccccc1F)NC1CCN(c2ccnc(Nc3ccc(F)cc3)n2)CC1 [GSK1379800] | 0 | 0 | 0 | 0 | 2 | 0 | 0 | 0 | 0 | 4 | 13 | 0 | 15 | 0 | 0 | 0 | 17 | 0 | 0 | 0
6 | CN1CCN(CCCNc2nccc(-c3c(-c4ccc(F)cc4)nn4cc(C(F)(F)F)ccc34)n2)CC1 [GW621581] | 0 | 7 | 0 | 16 | 16 | 0 | 0 | 0 | 0 | 10 | 25 | 0 | 0 | 26 | 0 | 17 | 0 | 0 | 1 | 4
7 | O=C(O)C(F)(F)F.O=C(O)C(F)(F)F.O=c1[nH]ccc2nc(N[C@@H]3CCCNC3)nc(Nc3ccc(S(=O)(=O)N4CCOCC4)cc3)c12 [GSK2177277] | 61 | 95.3 | 98.2 | 90.5 | 97.1 | 27 | 96.6 | 91.6 | 99.4 | 99.4 | 100 | 86 | 100 | 100 | 90.2 | 98.1 | 81 | 7 | 59 | 90.8
8 | COc1ccc(CNC(=O)NC2CCN(c3ccnc(Nc4ccc(F)cc4)n3)CC2)cc1 [GSK1379788] | 0 | 0 | 0 | 0 | 0 | 3 | 0 | 9 | 0 | 45 | 9 | 0 | 0 | 0 | 0 | 0 | 0 | 2 | 0 | 0
9 | COc1cc(Nc2ncc3c(C)nc(-c4cc5ccccc5[nH]4)n3n2)cc(OC)c1OC [GW869516] | 0 | 16 | 11 | 3 | 22 | 13 | 0 | 0 | 0 | 0 | 78 | 0 | 49 | 56 | 0 | 1 | 0 | 0 | 0 | 36
